Assay outcomes: PubChem, Broad Institute
Rtt109 Vps75 = inhibitors of Candida albicans Rtt109/Vps75 histone acetyltransferase; 0.16% of 330,000 active; Q5AAJ8; inhibition, % at 34.9 µM; purified Rtt109/Vps75, ThioGlo CoA-SH fluorescence, 4 h;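 active = inhibition of at least 50% in every replicate; inconclusive = best replicate reaches 50% inhibition but some replicates fall short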
Target sequence (Q5AAJ8 whole entry, looked up): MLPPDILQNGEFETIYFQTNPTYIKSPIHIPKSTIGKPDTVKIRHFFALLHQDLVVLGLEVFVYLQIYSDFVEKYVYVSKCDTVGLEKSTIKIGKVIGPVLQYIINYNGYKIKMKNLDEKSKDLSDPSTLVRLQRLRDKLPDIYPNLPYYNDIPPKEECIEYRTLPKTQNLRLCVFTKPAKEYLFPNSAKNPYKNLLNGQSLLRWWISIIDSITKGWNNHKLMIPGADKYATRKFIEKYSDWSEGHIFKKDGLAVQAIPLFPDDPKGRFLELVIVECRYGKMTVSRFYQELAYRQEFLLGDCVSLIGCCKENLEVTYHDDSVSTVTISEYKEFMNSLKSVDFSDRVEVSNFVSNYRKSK
MITF TRPM1 HTS = increases MITF-driven TRPM1 promoter luciferase signal; activation, % at 12.5 µM; 0.75% of 300,000 active; SK-MEL-5 TRPM1-promoter luciferase, 24 h; % of positive control, neutral wells = 0; AID 588334;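 active = mean activation of at least 80% with every replicate also reaching 80%; inconclusive = mean reaches 80% but some replicate falls short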;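 note: 0% = neutral control wells and 100% = parthenolide positive control wells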
esBAF inh = SWI/SNF esBAF complex inhibition; reporter increase, % at 12.5 µM; 2% of 350,000 active; AID 602393; mouse ES cells, Bmi1-luciferase knock-in reporter, 24 h; 100% = twice the neutral-well signal; in the data active = activation above about 40%; inconclusive = no clear call, values can overlap the other calls;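 note: 0% = median of the plate's neutral control wells and 100% = double that signal; a rise in the Bmi1 reporter signal indicates esBAF inhibition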
Wnt bcat act = Wnt/beta-catenin pathway activation; Wnt/beta-catenin reporter cell assay, activator, plate reader; activation, % at 9.35 µM; 1.2% of 300,000 active; AID 743398; in the data active = activation above about 30%, passing the limit was not always enough; inconclusive = no clear call, values can overlap the other calls;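 note: 0% = neutral control wells and 100% = positive control wells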
C2C12 statin = protects C2C12 myotubes from simvastatin toxicity; ATP luminescence, 48 h; scaled: DMSO 0, geranylgeraniol control 100; rescue of ATP level, % at 7.49 µM; 0.78% of 330,000 active;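 active = mean ATP rescue above about 67%, or every replicate alone reaching that limit, limit read from the data, passing the limit was not always enough; inconclusive = no clear call, values can overlap the other calls; inactive = mean under the limit and some replicate under it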;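 note: myotubes were challenged with 10 µM simvastatin during compound exposure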
* = called active by the depositor; ? = inconclusive; . = no result given. Sampled rows, rich in hits. Any-hit rate of the full collection: about 3.1%.

SMILES	Rtt109 Vps75	MITF TRPM1 HTS	esBAF inh	Wnt bcat act	C2C12 statin
C[C@H]1CN([C@@H](C)CO)C(=O)c2cc(NC(=O)Cn3cnnn3)ccc2O[C@@H]1CN(C)Cc1ccc(Oc2ccccc2)cc1	.	.	1.1	.	42.3
COc1ccc(C(=O)Nc2ccc3c(c2)OC[C@@H](C)N(C(C)=O)C[C@@H](C)[C@H](OC)CN(C)C3=O)cc1	.	.	-1.6	.	-2.0
O=C(Nc1ccccc1F)c1ccc(-c2cccc([N+](=O)[O-])c2)o1	7.7	59.4	26.7	8.1	-2.6
Cn1c(=N)n(CC(=O)C(C)(C)C)c2ccccc21	-0.1	28.7	50.6*	-2.4	-1.4
Cc1ccnc2nc(C(=O)Nc3nc4ccccc4s3)nn12	1.8	14.5	-16.4	37.9*	-2.8
O=C(NC(=S)NC1CCCC1)c1ccccc1	0.1	54.6	56.5*	25.0	2.3
CC(Sc1nnc(Cc2cccs2)n1C1CCCCC1)C(N)=O (stereo not given)	9.9	-6.4	-14.6	-1.2	9.4
COc1ccc(COn2c(=O)c(C)[n+]([O-])c3ccccc32)cc1OC	-7.0	-4.8	2.9	.	106.4*
CN(C)CCCN=c1cc(-c2ccccc2)oc2ccc(Cl)cc12	4.9	84.0*	.	12.0	.
CC(=O)N(c1ccc2oc(=O)sc2c1)S(=O)(=O)c1ccccc1	67.5*	17.4	.	.	.
O=C(Cc1ccccc1)N1C[C@@H]2[C@H](c3ccccc31)[C@H](CO)N2C(=O)C1CC1	.	.	-0.9	.	1.2
Nc1c(C(=O)N2CCCCC2)sc2nc3c(cc12)CCCC3	-3.7	79.7	54.1*	-1.8	-3.1
COc1ccc(NC(=O)Nc2ccc3c(c2)C(=O)N([C@H](C)CO)C[C@H](C)[C@H](CN(C)Cc2ccc(C(F)(F)F)cc2)OCCCC[C@H](C)O3)cc1	.	.	2.8	.	-68.8
COc1ccc(NC(=O)CSc2ccccn2)cc1	-1.9	.	29.2	35.6*	18.5
C[C@@H]1CN([C@H](C)CO)C(=O)c2cccc(NC(=O)Nc3ccccc3)c2O[C@H]1CN(C)C(=O)NC1CCCCC1	.	.	3.1	.	9.8
OCCN=c1cc(-c2ccccc2)oc2ccc(Cl)cc12	-9.4	65.1	46.5*	18.5	.
COc1cccc(C(=O)Nc2ccc3c(c2)C(=O)N(C)C[C@H](OC)[C@@H](C)CN(C)[C@H](C)CO3)c1	.	.	-1.8	.	1.7
CC(C)c1ccc(NC(=O)c2n[nH]c(=O)c3ccccc23)cc1	-41.0	38.7	60.1*	8.6	-13.3
COc1ccc(S(=O)(=O)N2C[C@@H](O)COC[C@@H]3O[C@@H](CC(=O)NCCCN4CCOCC4)CC[C@H]32)cc1	.	.	-0.7	.	-8.5
CCCCN(CC)CCCNC(=O)c1cc2c(=O)n(CC)c3ccccc3c2s1	-4.7	-67.9	8.0	-0.1	97.4*
COCCNC(=O)c1nn(-c2cc(OC)cc(OC)c2)c(=O)c2ccccc12	-3.9	-6.5	-1.0	.	109.8*
COc1ccccc1N1CCN(C2=Nc3cccc4cccc2c34)CC1	9.2	94.6*	37.7	-2.6	-27.0
CCOC(=O)C1=C(C)NC(C)=C(C(=O)OCC)C1C(=O)OCC(=O)NCCc1ccc(S(N)(=O)=O)cc1	53.4*	9.6	2.3	-2.1	2.9
Oc1ccccc1-c1n[nH]c(-c2ccccc2O)n1	-6.0	7.8	.	4.2	.
Cc1ccc(/C=N/n2c(-c3ccccc3)n[nH]c2=S)cc1	4.4	.	-2.9	-0.7	4.7
SMILES	Rtt109 Vps75	MITF TRPM1 HTS	esBAF inh	Wnt bcat act	C2C12 statin
C[C@@H]1CN([C@@H](C)CO)S(=O)(=O)c2ccc(C#CC(C)(C)O)cc2O[C@@H]1CN(C)C(=O)C1CCCCC1	.	.	-2.4	.	-12.8
CCOC(=O)c1c(C)c(C(=O)Nc2ccc(N(C)C)cc2)c(C)n1CC	3.8	-20.8	46.7*	-3.0	-20.5
O=C(CC(=O)NCCc1ccccc1)NCCc1ccccc1	0.7	-2.2	-2.0	-0.1	2.3
COc1ccc(C=O)cc1CSc1nnc(COc2cccc3cccnc23)o1	4.7	-3.3	-0.2	.	138.0*
COCC#Cc1cnc2c(c1)C(=O)N([C@H](C)CO)C[C@H](C)[C@H](CN(C)S(C)(=O)=O)O2	.	.	-2.6	.	-0.6
COc1ccc(Cc2nc(-c3ccc(Br)o3)no2)cc1OC	5.0	21.4	48.9*	11.8	33.9
OCc1cn(-c2ccccc2)nc1-c1ccco1	.	38.7	42.0*	.	-0.3
CC1=Nc2ccccc2N=C(N)C1c1ccccc1 (stereo not given)	8.9	17.6	34.5	51.7*	-2.5
COCC(=O)N(C)C[C@H]1Oc2ncc(-c3ccccc3F)cc2C(=O)N([C@@H](C)CO)C[C@@H]1C	.	.	-0.8	.	5.8
Cc1ccc(O)c(N/C=C/C(=O)c2ccc(F)cc2)c1	6.5	69.3	63.3*	-1.9	44.2
Cc1ccc2nc(SCC(=O)Nc3ccc4c(c3)OCCO4)[nH]c2c1	8.9	1.2	-2.7	2.2	-8.9
COCCNC(=O)C[C@H]1C=C[C@H](NC(=O)NC2CCCC2)[C@H](CO)O1	.	.	-0.4	.	-27.8
CC1CCCCN1CCCNC(=O)C1CCN(c2nnc(-n3cccc3)s2)CC1 (stereo not given)	5.3	10.4	2.7	-3.2	0.5
C/C(Cn1cnc([N+](=O)[O-])n1)=N\NC(=O)c1ccccc1	2.5	.	44.0*	9.6	-2.1
Cc1cccc(NC(=O)c2cnn(-c3ccccc3)c2C)c1C	-2.2	.	62.8*	-0.1	8.9
Cc1cc(C)n2nc(C)c(-c3ccc(Cl)cc3)c2n1	2.1	-27.3	-14.1	0.3	-31.0
CCS(=O)(=O)c1ccc2oc(Nc3ccccc3Br)nc2c1	-7.9	100.0*	.	36.3*	.
O=C(CSc1ccccc1)Nc1ccc2c(c1)OCCO2	-11.4	50.1	54.4*	33.3*	8.7
Cc1ccc(-c2nn(-c3ccccc3)cc2CO)o1	17.0	39.5	46.2*	.	-6.7
C[C@@H]1CN([C@H](C)CO)C(=O)c2cc(-c3ccccc3F)cnc2O[C@@H]1CN(C)Cc1ccc(F)cc1	.	.	-4.7	.	9.0
C[C@@H]1CN([C@H](C)CO)C(=O)c2cc(NS(=O)(=O)c3ccccc3)ccc2O[C@H]1CN(C)C(=O)Nc1ccc(C(F)(F)F)cc1	.	.	0.0	.	-19.4
C[C@@H]1CN([C@@H](C)CO)C(=O)c2cc(C#Cc3ccccn3)cnc2O[C@@H]1CN(C)C(=O)c1ccccn1	.	.	-0.2	.	-6.0
COc1ccc(OC)c(-c2cc(C(=O)N/N=C(\C)c3cccnc3)c3ccccc3n2)c1	3.0	-1.1	-7.7	-5.5	-6.8
Clc1ccccc1N/N=C/c1ccc2c(c1)OCO2	2.2	50.8	78.1*	.	-0.9
O=C(O)c1ccc(Nc2nc(-c3cc4ccccc4oc3=O)cs2)cc1O	8.0	-2.6	.	12.9	.
CCCNC(=O)[C@@H]1[C@@H](CO)[C@@H]2Cn3c(ccc(/C=C/c4ccccc4)c3=O)[C@@H]2N1CC	.	.	-2.5	.	18.5
CC(C)C(=O)Nc1ccc2c(c1)C(=O)N(C)[C@H]1CC[C@@H](CC(=O)NC3CCCC3)O[C@@H]1CO2	.	.	3.0	.	39.3
CSc1cccc(NC(=O)/C=C/c2ccc(Cl)cc2)c1	8.5	.	-9.0	.	-6.1
Cc1c(C(=O)OC2CCCC2)[nH]c2c1C(=O)CC(c1ccco1)C2 (stereo not given)	-1.2	-23.6	-35.4	-21.4	-35.0
